From publication PMC4336329 (PLoS ONE, 2015)
Screen size: about 310,000 compounds; about 14,000 (4.5%) showed an effect of 50% or more. The effect is printed as a negative number. Only a selection was taken, and strong results are over-represented in it overall.

Each compound was assayed against human ether-à-go-go-related gene (hERG) potassium channel (human, UniProt Q12809) (assay: primary screen, population patch clamp on CHO cells stably expressing hERG; higher = less effect of the substance).
Chain of human ether-à-go-go-related gene (hERG) potassium channel (Q12809 whole entry, looked up): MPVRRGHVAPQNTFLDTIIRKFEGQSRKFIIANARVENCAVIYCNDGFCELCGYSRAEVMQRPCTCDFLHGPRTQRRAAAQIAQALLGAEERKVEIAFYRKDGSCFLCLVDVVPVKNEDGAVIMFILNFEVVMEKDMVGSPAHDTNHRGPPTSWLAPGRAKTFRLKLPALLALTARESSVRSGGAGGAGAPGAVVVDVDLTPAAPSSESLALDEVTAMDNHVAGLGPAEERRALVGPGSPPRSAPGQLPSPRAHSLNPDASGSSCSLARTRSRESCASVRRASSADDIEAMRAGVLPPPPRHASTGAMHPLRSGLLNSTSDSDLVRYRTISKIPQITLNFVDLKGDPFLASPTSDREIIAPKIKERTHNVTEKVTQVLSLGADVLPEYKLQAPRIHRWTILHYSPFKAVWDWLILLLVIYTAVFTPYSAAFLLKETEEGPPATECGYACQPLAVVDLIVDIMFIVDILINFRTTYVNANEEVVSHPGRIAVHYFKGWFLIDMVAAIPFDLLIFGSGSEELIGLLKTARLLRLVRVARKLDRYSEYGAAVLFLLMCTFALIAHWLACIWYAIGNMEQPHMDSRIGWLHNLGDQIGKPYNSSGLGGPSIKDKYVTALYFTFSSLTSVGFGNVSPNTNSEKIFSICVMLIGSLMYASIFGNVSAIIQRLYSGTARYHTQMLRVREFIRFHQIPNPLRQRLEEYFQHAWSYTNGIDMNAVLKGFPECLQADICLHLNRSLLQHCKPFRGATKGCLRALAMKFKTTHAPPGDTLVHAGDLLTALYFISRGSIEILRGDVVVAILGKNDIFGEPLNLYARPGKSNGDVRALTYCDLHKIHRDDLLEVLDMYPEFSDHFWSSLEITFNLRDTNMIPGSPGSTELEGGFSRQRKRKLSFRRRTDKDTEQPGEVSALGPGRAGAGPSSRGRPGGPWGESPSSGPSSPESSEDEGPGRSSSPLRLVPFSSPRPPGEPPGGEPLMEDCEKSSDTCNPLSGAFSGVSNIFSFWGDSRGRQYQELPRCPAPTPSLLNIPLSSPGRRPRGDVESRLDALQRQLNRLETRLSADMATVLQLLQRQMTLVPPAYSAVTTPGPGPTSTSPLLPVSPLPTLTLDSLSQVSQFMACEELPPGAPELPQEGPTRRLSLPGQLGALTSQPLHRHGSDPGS
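Note: peak tail current of the secondary pulse compared with the same well before compound.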

| SMILES | hERG current change (%, negative = inhibition) at 10uM |
| --- | --- |
| O=C(CCCCCn1c(=S)[nH]c2ccc(N3CCOCC3)cc2c1=O)NCc1ccccc1 | 12% |
| COc1ccc(OCc2cccc(C(=O)N3CCCC3)c2)cc1 | -3.08% |
| Cc1ccc(CCNC(=O)C2CCN(S(=O)(=O)c3ccc4c(c3)NC(=O)CO4)CC2)cc1 | -1.82% |
| O=C(CSc1nnc(-c2cccnc2)n1Cc1ccco1)Nc1nc(-c2ccc(F)cc2)cs1 | -70.6% |
| O=C(Nc1sc2c(c1C(=O)N1CCOCC1)CCCCC2)c1cccnc1 | 17% |
| O=C(NC(=S)NCCCN1CCOCC1)c1ccc(Br)cc1 | -42.9% |
| CCOC(=O)/C=C/C(=O)OCC(=O)N1CCN(C(=O)c2ccco2)CC1 | 9.59% |
| C[C@H](NS(=O)(=O)c1ccc2c(c1)OCCCO2)C(=O)N1CCN(c2ccc(F)cc2)CC1 | -34.8% |
| Cc1nonc1OC(C)CNc1ccc([N+](=O)[O-])cc1 (stereo not drawn) | -58.7% |
| CCOc1cc(CN2CCC(n3nccc3NC(=O)C3CC3)CC2)ccc1O | -22% |
| O=C(NCc1ccncc1)C1CCC(=O)N(CCc2ccc(Cl)cc2)C1 (stereo not drawn) | -65.5% |
| CCN1C(=O)C(CC(=O)NCCc2ccccc2)N(NC(=O)c2cccnc2)C1=S (stereo not drawn) | -21.1% |
| NC(=O)C1=C[C@H](c2ccc(C(F)(F)F)cc2)C[C@H](OCCCCO)O1 | -4.54% |
| CCN1CCCC1CNC(=O)c1cc(COc2ccc(C)c(C)c2)on1 (stereo not drawn) | -65.2% |
| COc1ccc(CCNC(=O)C2CC3Cn4c(nc5ccccc54)C3N2C)cc1 (stereo not drawn) | -8.64% |
| CCCN1C(=O)c2ccccc2NC1c1ccc(Br)cc1 (stereo not drawn) | -18.1% |
| CN(C)CCn1c(=O)n(-c2ccc(F)cc2)c(=O)c2c3c(sc21)CCCCC3 | -18.6% |
| COc1ccc(CNC(=O)CN(Cc2ccc(OC)cc2)C(=O)c2csnn2)cc1 | -57.5% |
| COc1cccc(C2CC(c3ccc(NS(C)(=O)=O)cc3)=NN2C(=O)c2ccccc2)c1OC (stereo not drawn) | -64.4% |
| Cc1cccc(-c2nc(CNC(=O)c3ccco3)cs2)c1 | -57.9% |
| CN(C)c1cc(N)c2c(n1)CCC2.O=C(O)c1cncc(O)c1 | -10.8% |

| SMILES | hERG current change (%, negative = inhibition) at 10uM |
| --- | --- |
| CC1CCCCN1CC(O)COc1ccc(OCC(O)CN2CCCCC2C)cc1 (stereo not drawn) | 16.4% |
| CC(=O)Nc1ccc(S(=O)(=O)Nc2ccc3c(c2)OCO3)cc1 | 17.2% |
| O=C(CCn1c(=O)c2cccn2c2ccc(F)cc21)NCc1cccc(F)c1 | 23.4% |
| O=C(c1ccco1)N1CCN(c2ncnc3sc4c(c23)CCC4)CC1 | -56.6% |
| COc1ccccc1CC(=O)N1CCN(c2cccc(C(F)(F)F)c2)CC1 | -9.71% |
| COc1ccc(CCNC(C)CCc2ccc(OC)cc2)cc1 (stereo not drawn) | -13% |
| CCOc1ccc(S(=O)(=O)N(CC)CC)cc1NC(=O)c1ccc(N2CCCC2=O)cc1 | 18.2% |
| CCN(CC)S(=O)(=O)c1ccc(C)c(NC(=S)N2CCN(C/C=C/c3ccccc3)CC2)c1 | -2.74% |
| C[C@@H]1C=C(C(=O)N2CCN(Cc3ccc4c(c3)OCO4)CC2)O[C@H](OCCCCO)C1 | 4.01% |
| Cc1cccc(C(=O)N2CCCC(N3CCN(c4cccc(Cl)c4)CC3)C2)n1 (stereo not drawn) | -17.5% |
| Cl.O=C(c1ccco1)N1CCN(C(c2ccccc2Cl)c2nnnn2Cc2ccco2)CC1 (stereo not drawn) | -65.1% |
| O=[N+]([O-])c1cc(/C=N/n2cnnc2)ccc1N1CCCC1 | -38.7% |
| CC(C)c1ccc(/C=C2\SC(=O)N(CC(=O)NCCCn3ccnc3)C2=O)cc1 | -76.9% |
| Cc1ccc(NC(=O)N/C=C/c2ccco2)cc1C | -1.57% |
| CN(CCc1ccccn1)C1CC(=O)N(c2ccc(Cl)cc2)C1=O (stereo not drawn) | 6.39% |
| O=C1NC2(CCCCCC2)Cc2ccccc21 | -21.2% |
| O=[N+]([O-])c1ccccc1/C=N/NC1=NCCN1 | 7.6% |
| Nc1c(S(=O)(=O)c2cc(Cl)ccc2Cl)c2nc3ccccc3nc2n1CCN1CCOCC1 | -15.3% |
| COCc1ccc(C(=O)N(C)CC2CCCN(CCc3ccc(OC)cc3)C2)o1 (stereo not drawn) | -69.5% |
| CCN1CCN(CCCNC(=O)CCc2nc(-c3ccc(OC)cc3)no2)CC1 | -2.35% |
| COc1ccccc1N1CCN(S(=O)(=O)CCNC(=O)C2CCCCC2)CC1 | -20.7% |

| SMILES | hERG current change (%, negative = inhibition) at 10uM |
| --- | --- |
| Cc1ccc(C(=O)NC2CCN(CCCC(=O)c3ccc(F)cc3)CC2)cc1 | -74% |
| COc1ccc(C(=O)N/C(=C/c2ccc(Cl)cc2)C(=O)NCc2ccncc2)cc1 | -65.4% |
| COc1nccc(C(F)(F)F)c1C(=O)NC(=O)Nc1ccccc1 | -8.51% |
| CC(=O)Nc1ccc(CN2CCN(Cc3ccc(C)cc3)C(CCO)C2)cc1 (stereo not drawn) | -34.5% |
| CN1Cc2c(N3CCOCC3)nc(SCCC#N)c(C#N)c2CC1(C)C | -2.45% |
| Cn1c2c(c(=O)n1-c1ccccc1)CSCC2 | 16.5% |
| CCOC(=O)c1c(NC(C)=O)sc2c(OCC(O)CNC(C)(C)C)c(Br)ccc12 (stereo not drawn) | -11.8% |
| CCOC(=O)N1CCN(C(=O)CSCC(=O)Nc2nc(-c3ccc(-c4ccccc4)cc3)cs2)CC1 | -11.9% |
| O=C(Nc1ccc2c(c1)OCO2)C1CC(c2ccccc2Cl)=NO1 (stereo not drawn) | -12.7% |
| O=C(c1ccc(Oc2ccc([N+](=O)[O-])cc2)cc1)N1CCCCCC1 | -25.5% |
| CCCCn1c(N)c(N(CCOC)C(=O)CSCc2cccc(C)c2)c(=O)[nH]c1=O | 9.08% |
| COc1ccc(S(=O)(=O)N2CCC(C(=O)NCCN3CCOCC3)CC2)cc1 | 14.2% |
| Cc1ccc(S(=O)(=O)N2CCN(c3ccccc3)CC2)cc1 | 13% |
| CCOC(=O)/C=C1\SCC(=O)N1CC(=O)NCCOC | -10.2% |
| CCO[C@@H]1OC(C(=O)NCc2ccccc2)=C[C@H](C(C)(C)C)[C@H]1CCCO | -10.5% |
| Cc1ccc(/C=C(\NC(=O)c2ccccc2)C(=O)NCCN2CCOCC2)o1 | -3.91% |
| CC1CCN(c2oc(-c3ccco3)nc2S(=O)(=O)c2ccccc2)CC1 | -6.14% |
| O=C(CCSc1ccccc1)N1CCCC1 | 10.9% |
| O=C(CNC(=O)c1cccs1)Nc1ccncc1 | 8.67% |
| Cc1ccc(C(=O)NCC2CCCN2S(=O)(=O)c2ccc(C)cc2)cc1 (stereo not drawn) | -33.8% |
| C/C(=N\NC(=O)C(O)(c1ccccc1)c1ccccc1)c1ccc(C)o1 | -2.62% |

| SMILES | hERG current change (%, negative = inhibition) at 10uM |
| --- | --- |
| CCn1nc(C(=O)OCC(=O)NCC(C)C)c2ccccc2c1=O | 0.00988% |
| CC(C)CCCN1C(Nc2ccccc2)=NC[C@@H]1C | -11.4% |
| CC(=O)CCc1ccc(OCC(O)CNC2CCCc3ccccc32)cc1.O=C(O)C(=O)O (stereo not drawn) | -49% |
| C#CCOC(=O)CCCNc1ccc([N+](=O)[O-])cc1[N+](=O)[O-] | -51.1% |
| COc1cccc(OCCCN2CCCCCC2)c1.O=C(O)C(=O)O | -37.8% |
| CCCOc1ccc(CCc2n[nH]c(=S)n2Cc2ccccc2)cc1 | -7.26% |
| O=c1cc(CN2CCN(c3cccc(C(F)(F)F)c3)CC2)nc2sccn12 | -46.3% |
| COc1ccc(OCC(=O)N/N=C2\CCCCc3ccccc32)cc1 | -12.3% |
| CN1CCc2nc(N)c(C#N)c(-c3ccccc3)c2C1 | -7.5% |
| Cc1ccccc1C(=O)N1CCC(C(=O)Nc2nc3ccc(F)cc3s2)CC1 | -42.8% |
| O=C(c1cccc(S(=O)(=O)NCCOc2ccccc2)c1)N1CCN(c2ncccn2)CC1 | -37.6% |
| O=C1CC(N2CCC(n3c(=O)[nH]c4ccccc43)CC2)C(=O)N1c1ccc(F)cc1 (stereo not drawn) | -7.5% |
| CCOc1ccc(C2c3[nH]c4ccccc4c3CCN2Cc2cccn2-c2ncccn2)cc1 (stereo not drawn) | -53.3% |
| O=S(=O)(CCSc1nc2ccccc2o1)c1nc2ccccc2s1 | -5.57% |
| CCN(CC)CC(O)c1ccc(C2CCCC2)cc1.Cl (stereo not drawn) | -63% |
| CCn1c(=O)c(C(=O)NCCc2ccccc2)c(O)c2ccccc21 | 19.7% |
| Cn1cnnc1SCC(=O)Nc1nc(-c2ccccc2)cs1 | -4.33% |
| CNS(=O)(=O)c1ccc(NC(=S)Nc2ccc3c(c2)OCO3)cc1 | 8.16% |
| O=C1CCN(Cc2ccc(Br)cc2)CCN1[C@H](CO)Cc1ccccc1 | -10.4% |
| Cc1ccc(C(=O)NC(=S)Nc2ccc(-c3cc4ccccc4oc3=O)cc2)c(C)c1 | 27.1% |
| CCOc1ccc(CN(C)CC(=O)Nc2cccc3ccccc23)cc1OC.O=C(O)C(=O)O | -16.5% |
